Shown are actives, neighbours in structure and some others; about 2.3% of the full set was active somewhere.
HepG2 tox: counter-screen for TGF-b inhibitors: cytotoxicity in HepG2 cells | HepG2 CAGA-GFP viability, ATP luminescence, 18 h | Potency, µM (series often up to 46.1 µM), inactives show top-dose activity change, negative = cytotoxicity, actives largely listed as cytotoxic | 410,000 tested, 0.76% active | AID 588856
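HepG2 CAGA-GFP cells (1000/well, DMEM with 1% FBS) received compound, then TGF-beta at 500 pg/mL final, and were incubated 18 hours at 37 degrees C. Viability was read by CellTiter-Glo luminescence. Media-only wells were set as complete cell-killing and DMSO as no toxicity.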
ATXN2 expr inh: ATXN2 expression inhibition; Potency, µM (doses to about 57 µM), without a hit: at the top dose activity change, negative = inhibition, hits mostly inhibitors; HEK-293 ATXN2-luciferase reporter, luminescence, 24 h; AID 1745845; 360,000 tested, 0.72% active; note: % is set by controls: 0 for no effect and ±100 for the full control effect; nearly all actives have a fitted effect of over 55% in size
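ATXN2-luciferase reporter cells (luciferase flanked by upstream and downstream ATXN2 gene portions) were treated 24 h at 37 °C with compounds at up to 57 uM. SteadyGlo luminescence gave expression; GF-AFC fluorescence gave viability.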
S2 tox: reduces viability in counter-screen for ATXN expression inhibitors; 400,000 tested, 0.49% active; Potency, µM (doses to about 56.7 µM), hits mostly cytotoxic; S2 cells (HEK-293 line with an ATXN2-luciferase reporter) viability, CellTiter-Fluor protease fluorescence, 24 h; note: nearly all actives have a fitted effect of over 40% in size
TGFb inhibitor: blocks TGF-b signaling | HepG2 CAGA-GFP TGF-b/SMAD3 reporter, GFP fluorescence, 18 h; TGF-beta stimulated, 500 pg/mL final | Potency, µM (top dose mostly 46.1 µM), for the others: at the top dose activity, negative = inhibition, most hits filed as inhibitors | 410,000 tested, 1.2% active | AID 588855; note: % is set by controls: 0 for no effect and ±100 for the full control effect; nearly all actives have a fitted effect of over 65% in size
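HEPG2 CAGA-GFP reporter cells (1000/well, DMEM with 1% FBS) received compounds, then recombinant TGF-beta at 500 pg/mL final for 18 hours at 37 degrees C. Per-cell GFP summed per well was normalised to unstimulated and stimulated DMSO controls before curve fitting.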
Starred values were filed as active, the others as inactive; i = inactive; u = inconclusive; x = no result shown; [ ] = dose if it differs, or a comment. Calls come from the whole dose curve; as a rule, active = well fitted curve in the direction sought with a large enough effect; inconclusive = small, poorly fitted or top-dose-only effect, or another doubt; inactive = no such curve, though single readings can be large; an effect the other way counts as inactive or inconclusive. Potency is the fitted concentration of half-maximal effect.

SMILES | HepG2 tox | ATXN2 expr inh | S2 tox | TGFb inhibitor
Cc1ccc(C(=O)CCS(=O)(=O)c2ccc(Br)cc2)cc1 | -79% | -3% | i | u
O=C(CC(NC(=O)c1ccccc1)c1ccccc1)OCc1nc(-c2cccc(Cl)c2)no1 (stereo not drawn) | 17% | x | x | 15%
COc1cc(C2c3cc4c(cc3OC(C)(N3CCCC3)C2C)OCO4)cc(OC)c1OC (stereo not drawn) | -3% | 9% | u | -15%
COc1ccc(Nc2nc3ccccc3nc2NS(=O)(=O)c2ccc(NC(C)=O)cc2)cc1 | 16% | 24% | i | -29%
Cc1cc(-c2ccc(CC(=O)Nc3ccc(-c4cccnc4)cc3)cc2)ccn1 | x | -6% | x | x
O=C1N/C(=N\N=C\c2ccccn2)SC1Cc1cccc(SC(F)F)c1 (stereo not drawn) | -16% | 18µM* | u | u
CN1CCc2c(sc3c2C(=O)NC(c2ccco2)N3)C1 (stereo not drawn) | 1% | 15% | i | -2%
CCN(CC)c1ccc2nc3c(=O)n(C)c(=O)n(C)c3nc2c1 | 0% | x | x | x
COc1ccc(CCNC(=S)Nc2ccc(C(C)C)cc2)cc1 | -72% | x | i | 16µM*
CC(C)Oc1ccc(C(=O)NCC2Cc3cc(Cl)cc(-c4ncccn4)c3O2)cc1 (stereo not drawn) | x | x | i | x
COc1ccc(CC(N)c2csc(NC(=O)c3cccs3)n2)cc1 (stereo not drawn) | -26% | -30% | i | 14µM*
COc1ccc(CC(=O)N2CCc3cc(OC)c(OC)cc3C2COc2cc(C)cc(C)c2)cc1OC (stereo not drawn) | -18% | 0% | i | 14µM*
C=CS(=O)(=O)N(Cc1ccccc1Br)[C@H](CO)Cc1ccccc1 | -68% | 16µM* | 13µM* | u
CC(I)CCC(C)[n+]1cccc(I)c1 (stereo not drawn) | 7% | x | x | -2%
O=C(c1ccc2c3n(nc2c1)-c1ccccc1CO3)N1CCCCC1 | 7.1µM* | -7% | i | -11%
S=C(Nc1ccccc1)Nc1ccc(OCc2ccc(Cl)cc2Cl)cc1 | -6% | 1µM* | i | -24%
O=C1C(Cl)=C(NCCc2ccccc2)C(=O)N1CCc1ccccc1 | -16% | 15% | i | -10%
COc1cc(OC)c2c(-c3ccccc3)cc(=O)oc2c1C(CCN1CCCC(C)C1)c1ccc2c(c1)OCO2 (stereo not drawn) | -20% | u | 10µM* | u
C[n+]1c2cc(N)ccc2cc2ccc(N)cc21 (tested in a mixture with another compound) | x | 3.2µM* | x | x
CCOc1ccc(OCc2ccc(C(=O)N/N=C(\C)c3ccccn3)cc2)cc1 | -4% | 2.8µM* | u | -23%
O=C(c1c(F)cccc1F)N(Cc1ccccn1)C1CC1 | 0% | -18% | i | 13µM*
CCc1ccc(NC(=O)C2CCCN(S(=O)(=O)c3cccc4cccnc34)C2)cc1 (stereo not drawn) | -8% | x | x | 10µM*
CC(C)(C)n1ncc2c(=O)n(Cc3ccc(F)c(F)c3F)cnc21 | -28% | x | x | 4%
O=c1[nH]c2c(-c3nc(-c4ccc(F)cc4)cs3)c(O)cn2c2ccc(Br)cc12 | -13% | x | x | 41%
CSc1nn(Cc2ccc(Br)cc2)c(N(C(C)=O)C(C)=O)c1S(=O)(=O)c1ccccc1 | 11µM* | u | x | u
SMILES | HepG2 tox | ATXN2 expr inh | S2 tox | TGFb inhibitor
CN(C)S(=O)(=O)c1ccc(-c2csc(N/N=C/c3ccco3)n2)cc1 | -43% | u | u | u
O=C(CSc1nnc(-c2ccc(F)cc2)c2ccccc12)Nc1cccc(Cl)c1 | -16% | 7% | u | -19%
Cc1cc2oc(=O)c(CC(=O)NCCCN(C)C)c(C)c2c2occ(C(C)(C)C)c12 | 22µM* | -28% | 22µM* | u
Clc1ccccc1Nc1nc(NCC2CC2)nc2ccsc12 | -22% | -16% | i | -7%
O=C(NCc1ccc(F)cc1)c1ccccc1OCc1ccccc1 | 6% | 7% | i | -11%
CC(C)=CCC[C@H](C)CC1Cc2[nH]c(=S)[nH]c(=O)c2C(c2ccc(F)cc2)O1 (stereo partly drawn) | 14µM* | -7% | u | 13µM*
Cc1cc(C(=O)NOCCO)c(Nc2ccc(I)cc2F)n(C)c1=O | x | -5% | x | x
Cc1cccc2c(C(O)c3c[nH]c4c(C)cccc34)c[nH]c12 | 2% | x | x | -19%
COc1cc(/C=C2\SC(=S)N(CCC(=O)Nc3cccc(O)c3)C2=O)cc(OC)c1OC | -36% | -25% | u | 13µM*
Cc1ccc(NC(=O)c2ccc([N+](=O)[O-])o2)cc1C | -39% | -11% | u | u
Cc1nc(CC(=O)NCC2Cc3cc(F)cc(-c4ccc(F)c(C)c4)c3O2)cs1 (stereo not drawn) | x | x | i | x
OCC1(Cc2ccc(Cl)cc2)CCN(Cc2ccccc2F)CC1 | -26% | -35% | i | -10%
COc1ccc(Cc2nnc(N/N=C/c3ccc(Br)cc3)[nH]c2=O)cc1OC | -8% | 1% | i | 0%
CSc1cccc(Nc2cc(C(=O)NCCCN(Cc3ccccc3)C(C)C)c3ccccc3n2)c1 | 10µM* | 25µM* | u | u
Cc1ccccc1NC(=O)Cn1nnc(C(=O)NCc2cccs2)c1N | 12% | -12% | u | 5%
Cc1cc(C)c(O)c(-c2cc(C(=O)Nc3ccc(S(=O)(=O)N4CCOCC4)cc3)[nH]n2)c1 | -60% | 18µM* | u | u
O=C(COc1ccc(Cl)cc1)NCCc1csc(-c2ccc(F)cc2)n1 | -36% | u | i | -14%
CCC1CN(C(=O)N2CCC(C(=O)NCCc3ccccc3Cl)CC2)c2cc(C)ccc2O1 (stereo not drawn) | -34% | x | x | 11µM*
COc1cc(OC)c(-c2cc(C(=O)NCc3ccc(F)cc3)c3c(-c4ccccc4)[nH]nc3n2)cc1OC | 11µM* | u | x | u
COc1ccc(Cc2[nH]n3c(=O)cc(C(C)C)nc3c2-c2ccccc2)cc1 | 11µM* | 22µM* | u | u
Cc1[nH]n(-c2ccccc2)c(=O)c1/C=N/Nc1nncc(-c2ccccc2)n1 | -5% | 2.8µM* | i | u
CC[N+](C)(C(=O)O)/C(=C\c1ccccc1)c1ccnc2ccccc12 (stereo not drawn) | 2% | x | x | 31%
Nc1c(C(=O)Nc2nc3ccccc3s2)sc2nc(-c3cccs3)ccc12 | 6.3µM* | u | i | 208%
CCCCCCC[C@@H](C/C=C/CCC(=O)N(C)C/C(=C/Cl)C/C(=C\C(=O)N1C[C@H](O)CC1=O)OC)OC | -104% | u | u | 16µM*
CC(C)C[C@H]1CN=C(Nc2ccccc2)N1CC1CCC(C(C)(C)C)CC1 (stereo partly drawn) | -109% | u | 22µM* | u
SMILES | HepG2 tox | ATXN2 expr inh | S2 tox | TGFb inhibitor
S=C1Cc2ccccc2N1 | 8.9µM* | 6.3µM* | 5.6µM* | 5.6µM*
CN(C)c1ccc(/C=C/c2cnnc3ccccc23)cc1 | -7% | x | x | 29%
NCC/C=C1/c2ccccc2CSc2ccccc21 | 16µM* | -30% | i | u
Cc1cccc(C)c1OCC(=O)N(Cc1ccco1)Cc1ccco1 | -31% | x | x | 0%
COc1cc(CCC(=O)Nc2ccc(Br)c(C(F)(F)F)c2)cc(OC)c1OC | -47% | -16% | i | 16µM*
Cc1[nH]n(-c2ccc([N+](=O)[O-])cc2)c(=O)c1C=NCCN1CCN(C(=O)c2ccc(F)cc2)CC1 | -2% | 4% | i | 22%

Screening results (PubChem)
